In the library only some 4.7% were active in any assay of this set; here they are far more common.
D1 PAM: human D1 dopamine receptor positive modulation; P21728; HEK293 TREx D1 cells, calcium flux, dopamine EC20 potentiation; potentiation, % at 10 µM; 0.036% of 360,000 active; in the data active = potentiation above about 30%
D1 ag: activates the human D1 dopamine receptor | HEK293 T-REx D1 cells, calcium flux, agonist mode | activation, % at 2 µM | 1% of 360,000 active
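Inducible HEK293 T-REx D1 cells, force-coupled to calcium signalling, were plated at 4000 cells/well with tetracycline and held overnight at 30 C. After no-wash calcium dye loading, compound-evoked calcium rise over 180 s flagged agonists.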
D1 antag: human D1 dopamine receptor antagonism | P21728 | HEK293 TREx D1 cells, calcium flux, dopamine EC80; hits give low values | activity change, negative = inhibition, % at 10 µM | 3.2% of 360,000 active; in the data active = activity change below about -30%
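HEK293 T-REx cells expressing inducible, force-coupled D1 receptor; no-wash Ca dye, 30–90 min RT. Cmpd → 180 s read at 1 Hz → EC80 DA → 180 s read.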
TRHR ag: activates the human TRH receptor. P34981. TRHR cells, calcium flux fluo-8, FDSS agonist mode. activation, % at 2 µM. 0.18% of 360,000 active
Target sequence (P34981 whole entry, looked up): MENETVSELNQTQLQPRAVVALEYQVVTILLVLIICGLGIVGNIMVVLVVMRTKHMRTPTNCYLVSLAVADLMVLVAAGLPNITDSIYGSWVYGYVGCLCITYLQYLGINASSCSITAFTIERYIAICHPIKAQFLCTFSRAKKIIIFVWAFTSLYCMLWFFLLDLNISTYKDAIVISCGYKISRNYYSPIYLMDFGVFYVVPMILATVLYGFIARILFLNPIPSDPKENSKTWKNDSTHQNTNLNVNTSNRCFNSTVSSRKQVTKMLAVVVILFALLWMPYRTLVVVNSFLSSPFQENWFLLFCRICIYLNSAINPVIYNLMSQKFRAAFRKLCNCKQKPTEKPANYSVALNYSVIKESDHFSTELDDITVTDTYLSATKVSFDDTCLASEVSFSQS
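In this calcium-flux screen, cells bearing human TRHR are dye-loaded with fluo-8, baselined for 10 cycles, then exposed to library compounds; positive kinetic calcium responses during the agonist phase mark hits, with TRH as control.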
TRHR PAM: allosteric enhancers of human TRH receptor. 0.66% of 360,000 active. P34981. enhancement, % at 2 µM. TRHR cells, fluo-8 calcium fluorescence, EC20 TRH enhancement. AID 493056; in the data active = enhancement above about 30%
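TRHR-expressing cells loaded with fluo-8 calcium dye were read kinetically (ex 480/em 530) during compound addition, then stimulated with an EC20 of TRH (10 nM final). Enhancement of the Gq-mediated intracellular calcium response was scored.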
Hits are given with their value; n = inactive; x = no result given; ! = a repeat was not active. Rule as the data show it, unless noted: active = activation above about 30%; inactive = the rest.

SMILES	D1 PAM	D1 ag	D1 antag	TRHR ag	TRHR PAM
COc1ccc(CNCCC(c2ccc3c(c2)OCO3)c2ccccc2OC)cc1 (stereo not drawn)	n	80	n	n	n
O=C(Nc1ccc(N2CCOCC2)cc1)c1cccc(S(=O)(=O)N2CCCC2)c1	n	n	n	n	n
O=c1c(=O)n(-c2ccccc2)ccn1Cc1c(F)cccc1Cl	n	n	n	n	n
Cc1ccc(NC(=O)CSc2nc3ccccc3n2CC(=O)N2CCC(C)CC2)cc1C	n	n	n	n	n
O=C(Nc1ccncc1)c1ccc(-c2ccccc2)cc1	n	n	-39.5	n	n
COc1ccccc1N(CC(=O)NCCSc1ccccc1)S(=O)(=O)c1ccc(C)cc1	n	30.7	n	n	n
Cc1nc2ccc(NC(=O)c3cncc(Br)c3)cc2s1	n	n	-36	n	n
CCC(Sc1nc(-c2ccccc2)[nH]c1S(=O)(=O)c1ccc(C)cc1)C(=O)O (stereo not drawn)	n	n	n	n	n
COc1ccccc1Nc1nc(C)c(C(=O)Nc2ccccc2)s1	n	n	-38	n	n
COc1ccc(C2Nc3ccccc3C(=O)N2c2ccccc2)cc1Cn1cc([N+](=O)[O-])cn1 (stereo not drawn)	n	n	n	n	n
COc1cccc(-n2c(=O)c3sccc3n(Cc3cc(=O)n4cc(Cl)ccc4n3)c2=O)c1	n	n	-32	n	n
CC1CC(C)CN(CCCNC(=O)c2csc3c2CCCC3)C1 (stereo not drawn)	n	n	n	n	36
CCn1c(=O)c2cc(C(=O)Nc3cc(OC)c(OC)c(OC)c3)sc2c2ccccc21	n	n	n	n	n
O=c1[nH]c(SCc2ccc(Cl)cc2)nc2c1CCC2	n	n	n	n	n
CCn1c(SC(C)C)nnc1-c1c[nH]c2ccccc12	x	n	-31.0	n	n
COc1cccc(C(=O)NCCSc2c(C)[nH]c3ccccc23)c1OC	n	n	-38	n	n
Cc1cccc(NC(=O)C(C)N2C(=O)c3ccccc3S2(=O)=O)n1 (stereo not drawn)	n	n	n	n	n
CN1CCN(CCCNC(=O)c2cnn(-c3ccc(F)cc3)c2-n2cccc2)CC1	n	n	n	n	n
CCN(CC(=O)Nc1cc(OC)ccc1OC)Cc1nc2ccccc2c(=O)[nH]1	n	n	-39	n	n
O=C(O)Cc1sc(Nc2ccc(Cl)cc2)nc1-c1cccs1	n	n	n	n	n
O=C(Nc1cccc(F)c1)c1ccc2snnc2c1	n	n	-31	n	n
COc1ccc(NC(=O)CSc2n[nH]c(-c3ccccn3)n2)cc1	n	n	-65	n	n
COc1ccccc1NC(=O)c1ncoc1-c1ccco1	n	n	n	n	n
COc1ccc(C(=O)N[C@H](C(=O)NCc2ccc(C)cc2)C(C)C)cc1	n	n	n	n	n
CC(C)(C)C(=O)Nc1nc2nc(-c3ccccc3)cc(=O)n2[nH]1	n	n	n	n	n
SMILES	D1 PAM	D1 ag	D1 antag	TRHR ag	TRHR PAM
CCc1ccc(S(=O)(=O)N(C(=O)c2ccncc2)c2ccc3oc(C)c(C(=O)OC)c3c2)cc1	n	n	n	n	n
CN(C)CCCNc1cc(C(C)(C)C)nc2c(-c3ccccc3)cnn12	n	58	n	n	n
COc1ccc(-c2noc(N3CCC(C(=O)N4CCN(c5ccccc5OC)CC4)CC3)n2)cc1	n	n	-56.1	n	n
COc1cccc(CNc2nnnn2C)c1OC	n	n	n	n	n
CCOC(=O)Cn1nnnc1CN1CCN(c2ccc(OC)cc2)CC1	n	n	n	n	33.6
COc1ccc(NS(=O)(=O)c2ccc3c(c2)CCN3C(=O)C2CC2)cc1OC	n	n	-32.8	n	n
COC(=O)[C@@H]1C[C@@]2(O)[C@@H](O)[C@@H](O)[C@@H](O)C[C@H]2N1CC1CCCCC1	n	n	-56	n	n
O=C(CC1C(=O)N(c2ccccc2)C(=O)N1Cc1ccc(F)cc1)Nc1cccc(F)c1 (stereo not drawn)	n	n	n	n	n
O=C(NCc1ccccc1)N1CCN(c2ccccc2)CC1	n	n	n	n	n
CCCN(CCC)C(=O)Cn1c(=O)n(-c2ccc(Cl)c(Cl)c2)c(=O)c2c(C)c(C(=O)N(C)C)sc21	n	n	n	n	n
CCOc1ccccc1CNS(=O)(=O)c1ccc2c(c1)CCCN2C(C)=O	n	n	-50	n	n
Cc1ccc(C(=O)N[C@@H](C)CN2C3=NC[C@H](C(C)C)N3C[C@H]2Cc2ccc(O)cc2)cc1Br	n	n	-57	n	n
CCOC(=O)C(NC(=O)c1ccccc1)(OCc1ccc(F)cc1)C(F)(F)F (stereo not drawn)	n	n	n	n	n
Cc1ccc(NC(=O)Nc2ccccc2)cc1[N+](=O)[O-]	n	n	-33.2	n	n
CCOc1ncccc1C(=O)OCC(=O)Nc1ccc(S(=O)(=O)N2CCCC2)cc1	n	n	-56	n	n
Cc1ccc2ncccc2c1N	n	n	-63	n	n
COCCCNC(=O)c1cc2c(=O)n3cccc(C)c3nc2s1	n	n	-33!	n	n
COc1cccc2c(=O)cn[nH]c12	n	n	-52	n	n
O=C1Nc2ccc(S(=O)(=O)NCCC3=CCCCC3)c3cccc1c23	n	n	-37	n	n
O=C(c1ccccc1)N1CCc2cc(CNS(=O)(=O)c3ccc(Cl)s3)ccc21	n	n	n	n	n
Cn1cnc(S(=O)(=O)N2CCCC(C(=O)NCc3ccc(Cl)cc3)C2)c1 (stereo not drawn)	n	n	n	n	n
O=C(CN1C(=O)COc2ccc(Cl)cc21)Nc1ccc(F)cc1	n	n	-33.7	n	n
COc1ccc(C(=O)NC2CC3CCCC(C2)N3CC(C)C)cc1 (stereo not drawn)	n	n	n	n	n
CCN(CC)S(=O)(=O)c1ccc(C(=O)NNC(=O)c2cccs2)cc1	n	n	-42	n	n
CCOC(=O)c1c(N)n(-c2ccc(OCC)cc2)c2nc3ccccc3nc12	n	n	n	n	n
SMILES	D1 PAM	D1 ag	D1 antag	TRHR ag	TRHR PAM
COc1ccc(C)cc1NC(=O)c1nnn(CC(=O)Nc2c(C)cccc2C)c1N	n	n	n	n	n
CSc1cccc(NC(=O)Cn2c3ncccc3c(=O)n2-c2ccc(C)cc2)c1	n	n	n	n	n
CCCN(c1ccccc1C(=O)O)S(=O)(=O)c1ccc2c(c1)n(C)c(=O)n2C	n	n	n	n	n
CCN(CC)c1ccc(NC(=O)CN(C)Cc2cccs2)cc1	n	n	n	n	n
O=C(NCc1nnnn1-c1ccc(F)cc1)C1CC(=O)N(c2ccc(F)cc2)C1 (stereo not drawn)	n	n	-30.1	n	n
COc1ccc(CCNC(=O)CCCCn2c(=O)c3ccccc3n(Cc3ccccc3Cl)c2=O)cc1OC	n	n	n	n	n
Cc1ccc(-c2nc(CS(=O)CC(=O)N3CCN(c4ccc(Cl)cc4)CC3)c(C)o2)cc1 (stereo not drawn)	n	n	n	n	n
